# Screening data: PubChem, Johns Hopkins Ion Channel Center
# Most compounds without a hit are left out; they make up all but 2.4% or so of the library.
# CHT allo act = CHT positive allosteric modulators, primary screen, cell-based, membrane potential dye, choline EC20 | CHT-expressing cells; hits give high values; LV-AA mutant CHT in HEK293 cells | 310,000 tested, 0.49% active | B-score at 10 µM;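 active = initial fluorescence not abnormally high and integrated response B-score, plate-corrected, over 3 SD above library mean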
# CHT inh = inhibitors of human choline transporter CHT. High affinity choline transporter 1 (Homo sapiens), Q9GZV3. B-score at 10 µM. 310,000 tested, 0.86% active. AID 488975, 2010. CHT-expressing cells, membrane potential dye, choline response; hits give low values;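 active = B-score over 3 SD under the library average, and starting fluorescence ratio not unusually high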;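 note: choline stimulus applied at its EC90 after an EC20 pre-addition; B-score computed on integrated fluorescence ratio after choline addition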
# TMEM16A act = TMEM16A chloride channel activators or potentiators, primary screen, cell-based, HTS | 340,000 tested, 0.3% active | B-score at 10 µM | Anoctamin-1 (Mus musculus), Q8BHY3 | AID 623877, 2012 | HEK293 TMEM16A/YFP-H148Q/I152L, iodide quench fluorescence; hits give low values;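 active = fluorescence-ratio B-score plate-corrected deviation score at least 3 library SD below zero, with starting fluorescence score within 5 deviations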;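 note: channel opened by trigger with iodide after compound preincubation; score built on the fluorescence ratio of max minus min over baseline; more negative score means more quench and so TMEM16A activation or potentiation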
# ANO1 block = TMEM16A chloride channel inhibitors, primary screen, cell-based, HTS | 310,000 tested, 1.2% active | Anoctamin-1 (Mus musculus), Q8BHY3 | normalized B-score (activity score, 25-100; higher = stronger inhibition) at 10 µM | HEK293 TMEM16A/YFP iodide influx fluorescence, ionomycin | AID 588511, 2011;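 active = ratio plate-corrected score three or more library SD toward inhibition, starting fluorescence score within five deviations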;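 note: score derived from kinetic fluorescence span divided by baseline fluorescence per well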
# CHT activ conf = CHT activators, confirmation, cell-based, membrane potential dye, duplicate; shares compounds with CHT allo act; CHT-expressing cells, membrane potential dye fluorescence (FDSS); % of choline EC20–EC90 response window; HEK293 expressing CHT LV-AA mutant; choline added at its EC20; activation, % at 10 µM; 2,500 tested, 91% active; AID 504833, 2011;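 active = primary screen active, with duplicate mean activation above negative control mean plus 3 SD, cut at about 11% in these data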
# HEK293 MP dye = membrane potential response in parental HEK293 cells, counter-screen for CHT activator project, cell-based, membrane potential dye; AID 623908, 2012; ratio readout change at 10 µM, hits read low; shares compounds with CHT allo act; membrane potential dye fluorescence (FDSS); measured after EC20 choline addition; 2,500 tested, 62% active;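 active = duplicate-averaged ratio beyond 3 SD from buffer wells, up or down, though filed actives are nearly all decreases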
# * = called active by the depositor; i = inactive; . = not tested or not shown.
SMILES,CHT allo act,CHT inh,TMEM16A act,ANO1 block,CHT activ conf,HEK293 MP dye
Cc1ccc(CNC(=O)c2ccc(NS(=O)(=O)c3cccs3)cc2)cc1,i,i,i,i,.,.
Cn1cc(CCC(=O)N2CCCC(CCC(=O)NCc3ccc(F)c(F)c3)C2)cn1 (configuration not stated),i,i,i,i,.,.
Brc1ccc(-c2nnc(Cc3ccccc3)o2)cc1,i,i,i,i,.,.
Nc1c2c(nc3ccn(Cc4ccccc4)c(=O)c13)CCC2,6.98*,i,i,i,54.0*,-50.2*
CCCCc1n[nH]c(=S)n1Cc1ccc(Cl)cc1,i,i,i,i,.,.
Cc1ccc(/C=C2\SC(=S)N(C(Cc3ccccc3)C(=O)O)C2=O)cc1 (configuration not stated),i,i,i,i,.,.
CSc1ccc(CN(C)C(=O)C(c2ccccc2)c2ccccc2)cc1,7.08*,i,i,i,34.3*,i
CC1(C)Cc2c(sc3nc4n(c(=N)c23)CCC4)CO1,8.52*,i,i,i,50.5*,-63.3*
C=CCOc1ccc(Br)cc1CNCC,i,i,i,i,.,.
COc1ccc(Cn2c(CCC(=O)Nc3ccccc3)nc3cccnc32)cc1,i,i,i,i,.,.
NC(=O)c1cc(S(=O)(=O)N2CCCCC2)cs1,i,i,i,i,.,.
CNC(=O)Cn1c(C)cc(=O)c2cccc(OC)c21,13*,i,i,i,64.4*,-89*
CC(=O)N/N=C/c1cc(C(C)(C)C)cc(/C=N/NC(C)=O)c1O,8.42*,i,i,i,63.9*,-50.2*
CCN1CCN(Cc2cc(=O)oc3cc(C)cc(C)c23)CC1,7.05*,i,i,i,40.0*,-41.7*
COc1ccc(OC)c(C(c2nnnn2C2CCCC2)N2CCN(c3ccccc3F)CC2)c1 (configuration not stated),i,i,i,i,34.7*,i
CC1CCCCN1c1ncnc2ccccc12 (configuration not stated),i,i,i,i,.,.
Cc1cc(N2CCN(C(=O)Nc3ccc(F)cc3F)CC2)c2ccccc2n1,6.57*,i,i,i,53.0*,-70.6*
CCCC(c1nnnn1Cc1ccc(F)cc1)N1CCN(C2CCCCC2)CC1 (configuration not stated),10.2*,i,i,i,36.4*,i
Cc1ccc(C[n+]2cccc(-c3ccccc3)c2)c(C)c1,8.43*,i,i,i,59.4*,i
Cc1ccccc1NC(=O)Nc1c(C)n(C)n(-c2ccccc2)c1=O,i,i,i,i,.,.
COc1ccc(CNC(=O)C2CCCN(S(=O)(=O)c3ccccc3)C2)cc1 (configuration not stated),i,i,i,i,.,.
O=C(CSc1nc2scc(-c3ccccc3)c2c(=O)[nH]1)N1CCCCC1,i,i,i,i,.,.
COc1ccc(NC(=O)CSCC(=O)N(C)Cc2cccc(OC)c2OC)cc1,i,i,i,i,.,.
Cn1c(=O)c(=O)n(C)c2cc(S(=O)(=O)N3CCN(C4CCCCC4)CC3)ccc21,13.3*,i,i,i,105.8*,-50*
CNC(=O)Cn1ncc2c3ccccc3n(C)c2c1=O,i,i,i,i,.,.
SMILES,CHT allo act,CHT inh,TMEM16A act,ANO1 block,CHT activ conf,HEK293 MP dye
CCN(CC(=O)Nc1ccccc1C(F)(F)F)C(=O)Cc1ccc2c(c1)CCC2,.,.,i,.,.,.
Cc1nc([N+](=O)[O-])c(Br)n1CC(=O)c1ccc(F)cc1,.,.,i,.,.,.
COc1ccccc1N1CCN(C(c2ccccc2)c2nnnn2CCc2ccccc2)CC1 (configuration not stated),i,i,i,i,17.0*,i
O=C(NCC(c1ccco1)N1CCc2ccccc2C1)c1cccc(F)c1 (configuration not stated),i,i,i,i,10.8*,i
O=C(Cn1c(-c2ccccc2)c[n+]2ccsc12)c1ccc([N+](=O)[O-])cc1,8.56*,i,i,i,65.9*,-61.3*
CC(=O)c1ccc(N2C(=NC(=O)C3CCCCC3)SC3CS(=O)(=O)CC32)cc1 (configuration not stated),i,i,i,i,.,.
N#Cc1c(N2C(=O)Nc3ccccc3N2O)sc2c1CCCC2,i,i,i,i,.,.
CC(=O)c1c(C)nc2sc3c(=N)n(N)cnc3c2c1-c1ccc(Cl)cc1,6.7*,i,i,i,49.8*,-39.8*
Cc1cc(NS(=O)(=O)c2ccc(NC(=O)C(C(C)C)N3C(=O)c4ccccc4C3=O)cc2)nc(C)n1 (configuration not stated),i,i,i,i,.,.
N#Cc1c(NC(=O)CCn2cnc3ccccc3c2=O)oc(-c2ccccc2)c1-c1ccccc1,i,i,i,i,4.6,i
N=c1c2c3c(sc2ncn1CCCO)CCCC3,9.53*,i,i,i,26.5*,-56.1*
Cc1ccc2c(Cl)cc(Cl)c(OCC(=O)N(C(C)C)C(C)C)c2n1,i,i,i,i,.,.
CCCCC(c1nnnn1C1CCCC1)N1CCN(C2CCCC2)CC1 (configuration not stated),6.59*,i,i,i,42.8*,i
COc1ccc(S(=O)(=O)NCC(c2cccs2)N2CCc3ccccc3C2)cc1 (configuration not stated),i,i,i,i,.,.
N=c1c(C(=O)NC2CCCC2)cc2c(=O)n3ccccc3nc2n1C1CCCCC1,i,i,i,i,47.9*,-35.4*
Nc1c2c(nc3ccn(-c4ccccc4)c(=O)c13)CCCCC2,i,i,i,i,48.7*,-50*
Cc1ccc(-n2ncc3c2CCCC3NC(=O)CCCN2CCCCC2=O)cc1C (configuration not stated),i,i,i,i,.,.
CC(=O)Nc1ccc(-c2nnc(SCC(=O)Nc3ccc4c(c3)oc3ccccc34)n2C)cc1,i,i,i,i,.,.
Cc1cc(NC(=S)NC(=O)c2ccco2)c2ccccc2n1,i,i,i,i,.,.
CCOc1ncccc1C(=O)N1CCN(c2cc(Cl)ccc2C)CC1,14.5*,i,i,i,44.5*,i
Cc1ccc(C(C)C)c(OCC(=O)Nc2sc3c(c2C#N)CC(C)(C)NC3(C)C)c1,i,i,i,i,.,.
CCCCn1c(=NC(C)=O)c(C#N)cc2c(=O)n3cccc(C)c3nc21,i,i,i,i,.,.
COc1ccc(C(=O)C(CCCCC(CN(C)C)C(=O)c2ccc(OC)cc2)CN(C)C)cc1 (configuration not stated),i,i,i,i,15.3*,-27.2*
COc1ccc2c(c1)c1ncn(CCCN3CCOCC3)c(=O)c1n2C,i,i,i,i,44.3*,-39.5*
COc1ccc(C2=CSC3=NCCN23)cc1F,7.18*,i,i,i,47.3*,-55.2*
